The text below walks through data of PubChem BioAssay (NCI).

Molecules are shown by their SMILES. Compounds without any hit were thinned out: in the full panel of roughly 83,000, 20% have a hit.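 Compound tested at a single concentration for 48 hours in 96-well plates; a percent growth value below 10 was scored as active.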 Unmarked numbers belong to inactive results. Activity calls are given as the source filed them.

What all share (experiment): NCI-60 one-dose screen, 48 h (100 = growth as untreated, 0 = no growth, -100 = all killed)
Common to all, as to settings: 10 µM unless noted

Assay [1] deals with DU-145 prostate.
Assay [2] concerns K-562 leukemia.
Assay [3] concerns MALME-3M melanoma.
Assay [4] deals with MDA-MB-231 breast.
For assay [5], the system named is RXF 393 renal.
In assay [6] the test system is SF-268 CNS.
Assay [7] has as its system SF-295 CNS.
In assay [8] the test system is SF-539 CNS.
Assay [9] deals with UACC-257 melanoma.
In assay [10] the test system is M14 melanoma.

Consider `O=C(N=Nc1c(O)[nH]c2ccccc12)c1cc(-c2ccccc2)on1`, for which the growth in [1] was 113%; in assay [2], 104%; in assay [3], 100%; in [4] it was 93.1%; in assay [5], 118%; in assay [6], 101%. For the same molecule, the growth is 98.2% in assay [7], 97.4% in assay [8], 106% in assay [9] and 104% in assay [10].
With `N#Cc1c(-c2ccc(Cl)cc2)nc(N=Nc2c(O)[nH]c3ccc(Cl)cc23)nc1N1CCOCC1`, the growth in assay [1] was 103%; in assay [2], 116%; in assay [3], 88.8%; in [4] it was 82.9%; in [5], 95.7%; in assay [6], 95.8%. The growth in assay [7] is 102%; in [8] it was 97.8%; in assay [9], 107%; in [10], 93.6%.
As for `CC(=O)O[C@H]1[C@@H]2OC(=O)C(CSc3ccccc3)[C@@H]2C[C@H]2O[C@]2(C)CC/C=C(\C)CCC[C@@H]1C` (stereo not given in full), the growth in [1] is 1.69% (active); in assay [2] it was 63.1%; in assay [3] it was 87.2%; in [4], 14.9%; in assay [5], -53.3% (active); in assay [6], 44.7%. The growth is 49.3% in assay [7], 57% in assay [8], 15.8% in [9] and 51.7% in assay [10].
Consider `COc1ccc(-c2nc3ccc(-c4nc5ccc(N6CCN(c7ccncc7)CC6)cc5[nH]4)cc3[nH]2)cc1OC`, for which the growth in assay [1] was 42.7%; in assay [2], 29.5%; in assay [3], -25% (active); in assay [4], 63%; in assay [5] it was 85.1%; in assay [6], 38.4%. In addition, the growth was 49.8% in [7], 42.5% in assay [8], 11.6% in assay [9] and 13.6% in assay [10].
Take `COc1ccc(-c2n[nH]nc2-c2csc3ccccc23)cc1OC`: the growth is 41.5% in assay [1]; 9.48% (active) in assay [2]; 56.9% in [3]; 35.6% in assay [4]; 23.5% in assay [5]; 30.2% in assay [6]. For the same molecule, the growth in [7] is 25.9%; in assay [8], -2.39% (active); in assay [9], 40.1%; in assay [10], 7.35% (active).
Take `CCOc1cc2ncc(C#N)c(Nc3ccc(OCc4cccc(F)c4)c(Cl)c3)c2cc1NC(=O)CC1CCSS1` (stereo not given): the growth in assay [1] is -24.9% (active); in assay [2], 10.5%; in assay [3] it was 56.5%; in assay [4], 14.5%; in [5], 50.2%; in assay [6], -22.3% (active). The growth in [7] was 91.3%; in assay [8], 49.9%; in assay [9], 64.8%; in assay [10], -68.5% (active).
Consider `CCN(CC)c1ccc(/C=N\NC(=O)/C=C/C=C/c2ccc3c(c2)OCO3)c(O)c1`, for which the growth in [1] was 53.2%; in assay [2] it was 17.6%; in assay [3], 56.5%; in assay [4], 43.2%; in assay [5] it was 72.6%; in assay [6], 33.7%. Also, the growth in assay [7] is 41.7%; in [8], 22.7%; in assay [9] it was 24.2%; in [10], 36.4%.
Consider `COc1ccc2c(c1)O/C(=C\c1cccc(OCC(=O)Nc3nc4c(s3)CCCC4)c1)C2=O`, for which the growth in assay [1] is 42.8%; in assay [2] it was 24.5%; in [3], 109%; in assay [4], 65.9%; in [5] it was -15.4% (active); in assay [6], 89.4%. The growth in [7] is 75.8%; in assay [8] it was 87.8%; in assay [9], 95.1%; in assay [10], 90.9%.
With `CC(C)(C)c1cc(C(C)(C)C)cc(S(=O)(=O)Nc2cc3ccccc3cc2C(=O)NCCN)c1`, the growth was 22.5% in [1]; -37% (active) in assay [2]; 55% in assay [3]; 5.92% (active) in assay [4]; 29.1% in assay [5]; 69.3% in [6]. For the same molecule, the growth is 12.4% in assay [7], 96% in assay [8], 81% in assay [9] and -59.9% (active) in [10].
For the molecule `Cc1oc(-c2ccc(Cl)cc2Cl)cc1C(=O)Nc1nccs1`, the growth in assay [1] was 104%; in assay [2], 95.1%; in assay [3], 85.1%; in assay [4] it was 83.2%; in assay [5], 88.2%; in assay [6] it was 100%. The growth in assay [7] was 87%; in [8], 95.9%; in assay [9], 114%; in assay [10], 99.5%.
In the case of `Cc1ccc2c(C(C[N+](=O)[O-])c3ccccc3)c(-c3ccccc3)[nH]c2c1` (stereo not given), the growth in assay [1] is 30.3% [9.5 µM]; in assay [2], 10.9% [9.5 µM]; in [3] it was 44.7% [9.5 µM]; in assay [4], 37.2% [9.5 µM]; in assay [5], 5.65% [9.5 µM] (active); in [6], 35.2% [9.5 µM]. In addition, the growth in assay [7] was 9.43% [9.5 µM] (active); in [8], 8.82% [9.5 µM] (active); in [9] it was 27.6% [9.5 µM]; in [10] it was 22.3% [9.5 µM].
